# In the supplement of paper PMC6555819:
# Key:
# Assay in all cases: PBM binding z-score (relative to random genomic background probes); higher = stronger binding; sequences stand for … in GC…GCGATTGACAGCGTAGAATGAAGG
# [1] = test system: FXR:RXRa (NR concentration 270 nM, RXRa partner concentration 90 nM)
# Procedure, shortened: (§1)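 Binding z-scores take random background probes as their reference. They come from custom Agilent 4×180K protein-binding microarrays incubated 1 h with ligand-free nuclear receptor dimers, with antibodies against each partner (one per run) detecting binding. Scanned fluorescence was regression-normalized.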
# [2] = test system: LXRa:RXRa (NR concentration 270 nM, RXRa partner concentration 90 nM)
# Procedure, shortened: as §1
# [3] = test system: LXRa homodimer (NR concentration 270 nM)
# Procedure, shortened: as §1
# [4] = test system: LXRb:RXRa (NR concentration 270 nM, RXRa partner concentration 90 nM)
# Procedure, shortened: as §1
# [5] = test system: LXRb homodimer (NR concentration 270 nM)
# Procedure, shortened: as §1
# [6] = test system: PPARa:RXRa (NR concentration 270 nM, RXRa partner concentration 90 nM)
# Procedure, shortened: as §1
# [7] = test system: PPARg:RXRa (NR concentration 180 nM, RXRa partner concentration 90 nM)
# Procedure, shortened: as §1
# [8] = test system: PPARg:RXRa 270nM:90nM, anti-RXR (NR concentration 270 nM, RXRa partner concentration 90 nM)
# Procedure, shortened: as §1
# [9] = test system: PPARg:RXRa 30nM:10nM, anti-RXR (NR concentration 30 nM, RXRa partner concentration 10 nM)
# Procedure, shortened: as §1
# [10] = test system: PPARg:RXRa 90nM:30nM, anti-RXR (NR concentration 90 nM, RXRa partner concentration 30 nM)
# Procedure, shortened: as §1
# [11] = test system: PPARg:RXRa DBDmut IVT, anti-RXR (DBD mutation: RXRa K156A/R161A, NR concentration 270 nM, RXRa partner concentration 90 nM)
# Procedure, shortened: as §1
# [12] = test system: PPARg:RXRa IVT, anti-PPARg (NR concentration 270 nM, RXRa partner concentration 90 nM)
# Procedure, shortened: as §1
# [13] = test system: PPARg DBDmut:RXRa IVT, anti-PPARg (DBD mutation: PPARg1 K132A/R137A, NR concentration 270 nM, RXRa partner concentration 90 nM)
# Procedure, shortened: as §1
# [14] = test system: PPARg DBDmut IVT, anti-PPARg (DBD mutation: PPARg1 K132A/R137A, NR concentration 270 nM)
# Procedure, shortened: as §1
# [15] = test system: PPARg homodimer (NR concentration 180 nM)
# Procedure, shortened: as §1
# [16] = test system: PXR:RXRa (NR concentration 270 nM, RXRa partner concentration 90 nM)
# Procedure, shortened: as §1
# [17] = test system: PXR homodimer (NR concentration 270 nM)
# Procedure, shortened: as §1
# [18] = test system: RARa:RXR (NR concentration 270 nM, RXRa partner concentration 90 nM)
# Procedure, shortened: as §1
# [19] = test system: RARa homodimer (NR concentration 270 nM)
# Procedure, shortened: as §1
# [20] = test system: RARb:RXRa (NR concentration 270 nM, RXRa partner concentration 90 nM)
# Procedure, shortened: as §1
Sequence,PBM binding z-score [1],PBM binding z-score [2],PBM binding z-score [3],PBM binding z-score [4],PBM binding z-score [5],PBM binding z-score [6],PBM binding z-score [7],PBM binding z-score [8],PBM binding z-score [9],PBM binding z-score [10],PBM binding z-score [11],PBM binding z-score [12],PBM binding z-score [13],PBM binding z-score [14],PBM binding z-score [15],PBM binding z-score [16],PBM binding z-score [17],PBM binding z-score [18],PBM binding z-score [19],PBM binding z-score [20]
CTACCAAGGTGAACAAGGTCGTTGACTACTATTC,1.83,1.79,0.0971,1.79,-0.0485,2.65,1.41,1.68,0.448,0.985,2.76,2.84,0.603,0.324,0.75,2.98,2.72,2.61,0.269,2.29
CGTCCAAGGTCAGCAGGTCCGTGAAAGCGACGTG,4.81,3.09,-0.42,2.19,-0.0479,4.13,2.24,3.15,0.0631,1.82,2.55,2.38,-0.178,-1.09,1.99,2.47,0.631,3.08,0.18,4.86
CCAGACTGGTGAAAGGTAACTCAGTCTGGTACGC,-0.45,-0.241,-0.759,-0.0625,-0.842,1.46,2.67,3.83,1.66,3.26,0.00689,0.829,-0.709,-0.951,0.201,-0.0709,-0.492,0.039,-0.414,0.363
TCTGCTAGGTCAGTTGGTCGGCTAACGAGCTGCC,0.77,0.605,-0.503,0.189,0.554,1.17,-0.329,1.54,1.35,1.7,2.4,2.52,-0.323,0.245,-0.547,-0.0242,-0.996,0.254,-0.776,3.2
ACTCGTTGGTCAGCTGAGGTCACACACAATTCGG,3.88,3.44,2.55,3.61,0.51,3.65,1.26,1.84,0.425,1.25,0.747,2.05,-0.129,0.631,3.13,5.42,1.8,4.47,1.77,3.58
CGAACTAGGTCAGAACAGGACAGTGACGGATGAT,1.23,0.594,-0.065,0.276,-0.492,2.87,5.01,4.26,1.69,3.39,7.03,7.13,1.03,0.514,0.929,0.794,0.206,0.633,0.383,2.99
CCTTACGGGTCACGAGCTTATAGCACGACGAGCG,6.56,4.18,-0.258,3.49,-0.00639,5.9,6.33,6.04,2.64,4.89,3.78,4.75,2.37,2.07,3.27,3.85,-0.361,5.25,0.902,4.42
CGTCCAAGGTCATAGGTGGTCAGTGAAGACAGAT,7.11,5.63,1.51,4,0.409,5.57,5.44,5.25,2.42,4.36,2.96,3.73,0.259,-0.648,2.54,4.5,1.58,5,1.26,4.89
ATCTCTAGGTTAGACTCAGTTCAGTGAAGAACGC,1,1.74,1.7,1.12,1.27,0.772,0.251,0.742,0.423,0.508,3.38,2.14,1.55,1.36,1.63,2.69,2.69,1.13,2.42,1.53
ACACACAGGTGAGTGAAGGTAACTCAGCTGGACG,0.469,0.195,-0.241,-0.0782,-0.78,0.352,0.931,0.0284,-0.027,-0.278,0.846,1.04,0.1,-0.00713,0.147,-0.122,-0.17,0.0752,-0.0711,0.791
TCTTGTAGATCAATAGGAGGTTAAGAAAGATCGA,0.54,1.36,0.474,0.851,0.157,1.36,0.389,1.57,2.93,2.25,1.97,0.955,0.693,0.624,0.344,0.712,0.557,1.04,0.522,0.202
GCTGCTAGGTCAACTGATGGTCAGCTATAGCTCG,4.54,3.25,0.314,2.01,0.25,3.81,2.88,3.13,0.633,2.16,5.21,4.3,-0.479,-0.34,1.51,1.3,-0.342,2.91,0.342,4.31
TTACCAACGTGAGCTGAGGTCGTTGATCCAACTC,0.516,0.0402,-0.0796,0.169,-0.442,0.553,-0.116,-0.131,0.0496,-0.0803,-0.844,-0.235,-0.101,-0.365,-0.384,1.52,0.291,0.951,-0.767,0.217
CTTCCAAGGTCAAAGGTCAGTGAAGAGATGACGG,8.35,7.17,4.94,6.74,2.43,7.29,11.1,9.09,8.56,10.7,4.31,5.99,1.55,2.25,5.02,7.21,2.73,8.8,3.33,5.92
